Several values for one entry are separate records, joined by “and”; a condition that tells them apart may be missing. Equal values may be shown once. Results filed as inconclusive are left out. A call without a number means that no potency is given here. A structure can be active in one record and inactive in another. Activity calls are given as the source filed them. Unless noted, the call rests on the fitted dose curve.
Experiments:
[1] = Nuclear factor erythroid 2-related factor 2/antioxidant responsive element (Nrf2/ARE) small molecule agonists: qHTS cell viability counter screen in human keratinocytes (AID 1919968; active means well fitted curve in the direction sought with a large enough effect in the repeat runs; an effect the other way counts as inactive or inconclusive; further: nearly all actives have a fitted effect of over 55% in size; further: potency means the concentration at half of the fitted maximal effect)
Outline: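 HaCaT ARE reporter line, 1,500 cells/well; 5 h settle, 37 C/5% CO2; cpd in DMSO pinned; 23 h exposure; CellTiter-Fluor, 1 h; fluorescence.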

[2] = Nuclear factor erythroid 2-related factor 2/antioxidant responsive element (Nrf2/ARE) small molecule agonists: luciferase reporter gene qHTS assay in human keratinocytes (AID 1919969); further: nearly all actives have a fitted effect of over 35% in size; further: potency means the concentration at half of the fitted maximal effect
[3] = target: Gonadotropin-releasing hormone receptor (Homo sapiens) (UniProt P30968); assay: Human gonadotropin-releasing hormone receptor (GnRHR) small molecule agonists, calcium flux assay in GnRHR-HEK293 cells (AID 1920063); further: nearly all actives have a fitted effect of over 35% in size
Outline: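 GnRHR-HEK293, 1500 cells/well, 18 h 37 C/5% CO2; Ca dye 1 h 37 C; cpd pinned (DMSO), agonist mode; kinetic FL 480/540, 3 min, 1 s reads; 15 conc, n=3.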

[4] = target: KiSS-1 receptor (Homo sapiens) (UniProt Q969F8); assay: Human kisspeptin (KISS1R) small molecule agonists, calcium flux assay in KISS1R-HEK293 cells (AID 1920064; active means well fitted curve in the direction sought with a large enough effect in the repeat runs; an effect the other way counts as inactive or inconclusive)
Outline: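 Stable human KISS1R HEK293 line; 18 h plating, 37 C/5% CO2; calcium dye 1 h 37 C; compound pin transfer; kinetic fluorescence Ex/Em 480/540, 3 min.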

[5] = G protein-coupled receptor (GPCR) small molecule agonists, calcium flux assay: HEK293 wild type cell line counter screen (AID 1920065)
Outline: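 Kinetic fluorescence at Ex/Em 480/540, recorded every second over 3 min, served as the read-out after compound addition. Each compound was tested at 15 concentrations in triplicate on cells pre-loaded with calcium dye for 1 h.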

[6] = p53 small molecule agonists, cell-based qHTS assay with human liver microsomes (AID 1963577); further: potency means the concentration at half of the fitted maximal effect;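 on activation: p53 response element beta-lactamase reporter cells with liver microsomes plus NADPH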
Outline: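 16 h, 37 C exposure of p53RE-bla cells to compounds with human liver microsomes and NADPH (0.5 mg/mL final each); detection via LiveBLAzer mixture, 2 h dark at room temperature.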

[7] = p53 small molecule agonists, cell-based qHTS assay with human liver microsomes: qHTS cell viability counter screen (AID 1963579); further: nearly all actives have a fitted effect of over 45% in size
Outline: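 In this multiplexed counter screen, the reporter plates were subsequently treated with CellTiter-Glo so that cell viability, reflected by luminescence, could be recorded for p53RE-bla cells dosed 16 h with compounds under microsomal activation (HLM and NADPH).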

[8] = p53 small molecule agonists, cell-based qHTS assay: qHTS cell viability counter screen (AID 1963581); further: nearly all actives have a fitted effect of over 45% in size
Outline: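 HCT-116 p53RE-bla cells, 4,000/well, plated 5 h before compound pin transfer; 16 h at 37 C; bla substrate 2 h RT; then CellTiter-Glo, 30 min RT, luminescence.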

[9] = p53 small molecule agonists, cell-based qHTS assay (AID 1963582; active means well fitted activation curve with a large enough effect in the signal ratio in the repeat runs, not every such curve was filed as active; the % refers to the signal ratio)
Outline: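 Reporter line: p53RE-bla. Pre-incubation 5 h, 37 C, 5% CO2; compound (DMSO, pin tool) 16 h, 37 C; B/G FRET substrate 2 h RT; fluorescence intensity read.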

[10] = target: 5-hydroxytryptamine receptor 2A (Homo sapiens) (UniProt P28223); assay: 5-hydroxytryptamine receptor 2A (HTR2A) small molecule antagonists, cell-based qHTS assay (AID 1963586); further: nearly all actives have a fitted effect of over 45% in size
Outline: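 Antagonist-mode intracellular calcium assay: DOI (4 nM) added after 5 min compound pre-incubation at room temperature to dye-loaded HTR2A-CHO cells. Fluorescence followed for 3 min, sampled every second.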

[11] = target: 5-hydroxytryptamine receptor 2A (Homo sapiens) (UniProt P28223); assay: 5-hydroxytryptamine receptor 2A (HTR2A) small molecule agonists, cell-based qHTS assay (AID 1963587); further: nearly all actives have a fitted effect of over 30% in size
Outline: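 Kinetic calcium-flux fluorescence (2 min, 1 sec intervals) after compound addition in agonist mode. HTR2A-CHO cells were cultured 18 h, then dye-loaded 1 h at 37 C.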

[12] = target: Muscarinic acetylcholine receptor M1 (Homo sapiens) (UniProt P11229); assay: Cholinergic receptor muscarinic 1 (CHRM1) small molecule antagonists, cell-based qHTS assay (AID 1963588); further: nearly all actives have a fitted effect of over 40% in size
Outline: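 CHRM1-CHO calcium-flux assay, antagonist mode. Cells were seeded 18 h, dye-loaded 1 h at 37 C and given compound for 5 min at RT, then acetylcholine was added at 50nM. FDSS fluorescence was read 3 min; 15 concentrations, three runs.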

[13] = target: Muscarinic acetylcholine receptor M1 (Homo sapiens) (UniProt P11229); assay: Cholinergic receptor muscarinic 1 (CHRM1) small molecule agonists, cell-based qHTS assay (AID 1963589); further: nearly all actives have a fitted effect of over 35% in size
Outline: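 Human M1 in stable CHO line; 18 h plating, 1 h dye load 37 C; cpd added (agonist mode); Ca2+ fluorescence kinetic read, 1 s intervals; 15 conc, 3 runs.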

[14] = cAMP Responsive Elements (CRE) small molecule agonists, cell-based qHTS assay (AID 1963590)
Outline: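 HEK 293T CRE-bla, 2,000 cells/well, 18 h preincubation 37 C/5% CO2; cpds (DMSO) pinned, 3 h; LiveBLAzer B/G FRET substrate, 2 h RT.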

[15] = cAMP Responsive Elements (CRE) small molecule antagonists, cell-based qHTS assay (AID 1963591; active means well fitted inhibition curve with a large enough effect in the signal ratio in the repeat runs, not every such curve was filed as active; the % refers to the signal ratio)
Outline: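 Beta-lactamase reporter read by FRET substrate (LiveBLAzer B/G) after 2 h at room temperature. CRE-bla HEK293T cells had received compound plus 0.25 uM (final) NKH477 for 3 h at 37 °C.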

[16] = target: D(2) dopamine receptor (Homo sapiens) (UniProt P14416); assay: Dopamine D2 receptor (DRD2) small molecule agonists, cell-based qHTS assay (AID 1963594); further: nearly all actives have a fitted effect of over 35% in size
Outline: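 cAMP accumulation in DRD2-HEK293 cells measured by HTRF after 1 h detection; compounds added 10 min before NKH477 (200nM […]) forskolin-analogue stimulation, 30 min at room temperature, with Ro20-1724 present at 0.1 mM final.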

[17] = target: Beta-2 adrenergic receptor (Homo sapiens) (UniProt P07550); assay: Adrenergic beta2 receptor (ADRB2) small molecule antagonists, cell-based qHTS assay (AID 1963592); further: series mostly up to about 92 µM; nearly all actives have a fitted effect of over 50% in size
Outline: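 Cells (CHO, stable ADRB2 overexpression) incubated 18-20hr at 37C; compounds added from DMSO; agonist mix (1nM isoproterenol, 100uM IBMX, 25uM Ro-20-1724) added; 0.5hr RT; d2-cAMP and anti-cAMP-cryptate added; 1hr RT; 665/615 nm read.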

[18] = target: D(2) dopamine receptor (Homo sapiens) (UniProt P14416); assay: Dopamine D2 receptor (DRD2) small molecule antagonists, cell-based qHTS assay (AID 1963595; active means well fitted inhibition curve with a large enough effect in the signal ratio in the repeat runs, with a control signal flat; the % refers to the signal ratio)
Outline: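 DRD2-HEK293; 0.1 mM Ro20-1724; cpd 10 min RT; NKH477 200 nM + quinpirole 12 nM, 30 min RT; HTRF cAMP (cAMP-d2/anti-cAMP cryptate), 665/620 nm ratio after 1 h.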

[19] = p53 small molecule agonists, cell-based qHTS assay with rat liver microsomes: qHTS cell viability counter screen (AID 1963580); further: nearly all actives have a fitted effect of over 45% in size
Outline: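 Intracellular ATP, by CellTiter-Glo luminescence, defines viability. HCT-116 p53RE-bla cells, 4,000 per well, were compound-treated in the presence of rat liver microsomes and NADPH for 16 h at 37 C.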

[20] = p53 small molecule agonists, cell-based qHTS assay with rat liver microsomes (AID 1963578)
Outline: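 With rat liver microsomes and NADPH present (0.5 mg/mL final each), p53RE-bla cells are treated with compound for 16 h at 37 C. LiveBLAzer detection mixture is then applied for 2 h at room temperature in the dark.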

KiSS-1 receptor (Homo sapiens), sequence (Q969F8 whole entry, looked up): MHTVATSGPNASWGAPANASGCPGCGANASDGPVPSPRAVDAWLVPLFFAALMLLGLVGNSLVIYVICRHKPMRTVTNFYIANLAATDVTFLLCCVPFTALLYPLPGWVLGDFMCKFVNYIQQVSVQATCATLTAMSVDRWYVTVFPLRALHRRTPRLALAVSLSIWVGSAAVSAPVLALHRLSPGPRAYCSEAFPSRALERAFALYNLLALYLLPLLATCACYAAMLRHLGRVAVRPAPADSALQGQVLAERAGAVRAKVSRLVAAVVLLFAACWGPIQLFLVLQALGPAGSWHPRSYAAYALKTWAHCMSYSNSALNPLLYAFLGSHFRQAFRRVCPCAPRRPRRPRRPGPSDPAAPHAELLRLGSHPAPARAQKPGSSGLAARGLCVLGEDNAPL
Muscarinic acetylcholine receptor M1 (Homo sapiens), sequence (P11229 whole entry, looked up): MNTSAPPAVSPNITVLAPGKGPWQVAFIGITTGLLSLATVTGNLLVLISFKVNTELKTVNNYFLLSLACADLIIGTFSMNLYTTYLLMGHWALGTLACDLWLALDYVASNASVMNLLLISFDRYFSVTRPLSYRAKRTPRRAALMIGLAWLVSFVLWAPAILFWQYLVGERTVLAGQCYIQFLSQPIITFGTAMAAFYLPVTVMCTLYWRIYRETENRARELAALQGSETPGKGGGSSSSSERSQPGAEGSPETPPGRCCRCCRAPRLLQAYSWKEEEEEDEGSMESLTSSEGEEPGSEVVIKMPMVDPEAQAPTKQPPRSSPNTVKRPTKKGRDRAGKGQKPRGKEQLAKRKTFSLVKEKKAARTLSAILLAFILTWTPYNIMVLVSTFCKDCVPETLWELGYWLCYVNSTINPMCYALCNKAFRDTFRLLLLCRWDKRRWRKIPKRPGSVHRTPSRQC
5-hydroxytryptamine receptor 2A (Homo sapiens), sequence (P28223 whole entry, looked up): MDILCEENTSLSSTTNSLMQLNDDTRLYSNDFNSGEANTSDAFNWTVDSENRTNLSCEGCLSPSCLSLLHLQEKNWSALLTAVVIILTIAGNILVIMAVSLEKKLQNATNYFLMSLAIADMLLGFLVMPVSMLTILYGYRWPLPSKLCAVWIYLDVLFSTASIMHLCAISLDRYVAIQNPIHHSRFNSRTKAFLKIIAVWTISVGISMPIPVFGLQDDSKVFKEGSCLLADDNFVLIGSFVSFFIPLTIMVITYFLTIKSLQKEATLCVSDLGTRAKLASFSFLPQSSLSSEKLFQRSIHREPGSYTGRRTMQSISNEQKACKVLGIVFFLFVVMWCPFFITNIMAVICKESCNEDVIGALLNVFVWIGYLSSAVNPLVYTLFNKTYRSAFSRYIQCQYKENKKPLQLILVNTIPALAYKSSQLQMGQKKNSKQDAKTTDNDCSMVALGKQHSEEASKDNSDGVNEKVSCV
Gonadotropin-releasing hormone receptor (Homo sapiens), sequence (P30968 whole entry, looked up): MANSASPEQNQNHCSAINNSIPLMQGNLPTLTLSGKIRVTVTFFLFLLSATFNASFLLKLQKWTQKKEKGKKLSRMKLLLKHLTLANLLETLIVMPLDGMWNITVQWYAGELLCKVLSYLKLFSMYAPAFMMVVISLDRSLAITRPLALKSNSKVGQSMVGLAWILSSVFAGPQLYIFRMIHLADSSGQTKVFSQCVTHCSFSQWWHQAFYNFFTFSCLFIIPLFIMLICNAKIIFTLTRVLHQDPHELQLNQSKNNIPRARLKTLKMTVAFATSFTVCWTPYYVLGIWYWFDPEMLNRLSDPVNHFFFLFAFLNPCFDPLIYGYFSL
D(2) dopamine receptor (Homo sapiens), sequence (P14416 whole entry, looked up): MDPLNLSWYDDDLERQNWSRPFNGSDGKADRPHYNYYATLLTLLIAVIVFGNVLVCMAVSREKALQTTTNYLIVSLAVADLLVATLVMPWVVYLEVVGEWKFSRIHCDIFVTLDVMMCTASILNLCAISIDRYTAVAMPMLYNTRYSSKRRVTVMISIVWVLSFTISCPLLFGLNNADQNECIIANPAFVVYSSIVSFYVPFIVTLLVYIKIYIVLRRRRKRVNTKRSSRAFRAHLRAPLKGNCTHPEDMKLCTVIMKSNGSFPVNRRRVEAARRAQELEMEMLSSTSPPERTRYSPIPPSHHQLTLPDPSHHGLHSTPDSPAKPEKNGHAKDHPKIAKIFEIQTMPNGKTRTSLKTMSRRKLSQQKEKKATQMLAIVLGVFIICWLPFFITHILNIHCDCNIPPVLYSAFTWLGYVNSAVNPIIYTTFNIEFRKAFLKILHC
Beta-2 adrenergic receptor (Homo sapiens), sequence (P07550 whole entry, looked up): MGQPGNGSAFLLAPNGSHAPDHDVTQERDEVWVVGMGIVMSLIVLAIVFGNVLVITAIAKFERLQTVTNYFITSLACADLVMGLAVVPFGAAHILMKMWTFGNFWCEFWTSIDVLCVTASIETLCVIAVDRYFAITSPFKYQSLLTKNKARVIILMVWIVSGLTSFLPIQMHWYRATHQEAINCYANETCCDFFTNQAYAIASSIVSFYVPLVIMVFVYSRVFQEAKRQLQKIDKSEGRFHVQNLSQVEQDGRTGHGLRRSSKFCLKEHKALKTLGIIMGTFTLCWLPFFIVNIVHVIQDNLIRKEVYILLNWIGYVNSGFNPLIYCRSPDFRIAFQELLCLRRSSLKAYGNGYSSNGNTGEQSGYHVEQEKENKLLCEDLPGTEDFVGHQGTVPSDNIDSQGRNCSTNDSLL

Compound	Potency [1]	Potency [2]	Potency [3]	Potency [4]	Potency [5]	Potency [6]	Potency [7]	Potency [8]	Potency [9]	Potency [10]	Potency [11]	Potency [12]	Potency [13]	Potency [14]	Potency [15]	Potency [16]	Potency [17]	Potency [18]	Potency [19]	Potency [20]
CN1CC[C@]23c4c5ccc(O)c4O[C@H]2[C@@H](O)CC[C@H]3[C@H]1C5	inactive	inactive	inactive	inactive	inactive	inactive	inactive	inactive	inactive	inactive	inactive	inactive	inactive	inactive	inactive	inactive	–	–	–	–
CC[C@H](N)c1ccccc1	inactive	inactive	inactive	inactive	inactive	inactive	inactive	inactive	inactive	inactive	inactive	inactive	inactive	inactive	inactive	inactive	inactive	inactive	–	–
c1ccc(Nc2ccc3ccccc3c2)cc1	68.2 µM (active)	12.1 µM (active) and 21.7 µM (active)	inactive	inactive	inactive	inactive	–	–	inactive	inactive	inactive	inactive	–	–	inactive	inactive	inactive	inactive	–	–
Cc1ccc(OP(=O)(Oc2ccc(C)cc2)Oc2ccc(C)cc2)cc1	inactive	61 µM (active) and inactive	inactive	inactive	inactive	inactive	inactive	–	inactive	inactive	inactive	inactive	inactive	inactive	inactive	inactive	inactive	inactive	inactive	–
CC1(C)C(=O)NC(=O)NC1=O	inactive	inactive	inactive	inactive	inactive	inactive	inactive	inactive	inactive	inactive	inactive	inactive	inactive	inactive	inactive	inactive	inactive	inactive	–	–
CCCCSP(=O)(SCCCC)SCCCC	inactive	inactive	inactive	inactive	inactive	inactive	inactive	inactive	inactive	inactive	inactive	inactive	inactive	inactive	inactive	inactive	inactive	inactive	inactive	–
Oc1ccccc1Cl	inactive	inactive	inactive	inactive	inactive	inactive	inactive	inactive	inactive	inactive	inactive	inactive	inactive	inactive	inactive	inactive	inactive	inactive	inactive	–
C=CCN(CC=C)C(=O)C(Cl)Cl	inactive	inactive	inactive	inactive	inactive	inactive	inactive	inactive	inactive	inactive	inactive	inactive	inactive	inactive	inactive	inactive	inactive	inactive	inactive	–
CCOC(=O)CC(SP(=S)(OC)OC)C(=O)OCC (stereo unspecified)	inactive	24.3 µM (active)	inactive	inactive	inactive	inactive	inactive	inactive	inactive	inactive	inactive	inactive	inactive	inactive	inactive	inactive	inactive	inactive	inactive	–
CCCCCBr	inactive	inactive	inactive	inactive	inactive	inactive	inactive	inactive	inactive	inactive	inactive	inactive	inactive	inactive	inactive	inactive	inactive	inactive	inactive	–
COP(=S)(OC)SCn1nnc2ccccc2c1=O	inactive	53.4 µM (active) and 68.6 µM (active)	inactive	inactive	inactive	12.6 µM (active)	inactive	inactive	inactive	inactive	inactive	–	inactive	inactive	inactive	inactive	inactive	inactive	inactive	–
COP(=S)(OC)Oc1ccc(S(=O)(=O)N(C)C)cc1	inactive	inactive	inactive	inactive	inactive	1.29 µM (active)	inactive	inactive	inactive	inactive	inactive	inactive	inactive	inactive	inactive	inactive	inactive	inactive	–	–
N#CCCCl	inactive	inactive	inactive	inactive	inactive	–	inactive	inactive	inactive	inactive	inactive	inactive	inactive	inactive	inactive	inactive	inactive	inactive	inactive	inactive
CC(=O)C1CCOC1=O (stereo unspecified)	inactive	inactive	inactive	inactive	inactive	–	inactive	inactive	inactive	inactive	inactive	inactive	inactive	inactive	inactive	inactive	inactive	inactive	inactive	inactive
CN(C)c1ccccc1	inactive	inactive	inactive	inactive	inactive	inactive	inactive	inactive	inactive	–	inactive	inactive	inactive	inactive	inactive	inactive	inactive	inactive	inactive	–

— PubChem BioAssay (Tox21)
